For 20 molecules, outcome and AC50 results are on record in PubChem BioAssay (EPA / NIEHS).

Assay [1] in a line: ACEA_ER_80hr: ACEA Biosciences xCELLigence Real-Time Cell Analysis on Estrogen Receptor Agonism for Proliferation (AID 2282667; active means hit-call score of the fitted dose curve at least 0.9, where 1 is the maximum). To be noted: T47D proliferation, impedance (xCELLigence), 80 h. In a few lines:
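Impedance readout (RT-CES) of T47D proliferation at 80 h post-dose; gain of signal vs DMSO baseline. Compounds: 8 conc, 1:4 serial, top 100 uM final, ≤0.5% DMSO; biological duplicate.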

A short description of assay [2]: APR_HepG2_CellCycleArrest_24hr: Apredica 24-hour HepG2 Assay for Cell Cycle Arrest (AID 2282905).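 Further: cell cycle arrest scored as ratio of 2N to 4N nuclear DNA content.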 To be noted: imaging, actives raise or lower the signal. In a few lines: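 Step one: dose HepG2 with test compounds, 0.39–200 uM, 0.5% DMSO, 24 hr. Step two: fix, permeabilize, stain nuclei with Hoechst 33342. Step three: image six fields per well at 20x, quantify DNA content, fit bidirectionally relative to DMSO.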

Assay [3] in a line: APR_HepG2_NuclearSize_24hr: Apredica 24-hour HepG2 Assay for Nuclear Size (AID 2282907). The conditions noted are these: high-content imaging, actives raise or lower the signal. The gist of the method: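 After fixation and permeabilization, 24-hr-treated HepG2 cells were stained with Hoechst 33342 and imaged on an ArrayScan (20x). Doses spanned 0.39–200 uM in duplicate. Nuclear diameter changes in either direction were fitted relative to 0.5% DMSO controls.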

A short description of assay [4]: APR_HepG2_CellLoss_24hr: Apredica 24-hour HepG2 Assay for Cell Loss (AID 2282908). The conditions noted are these: high-content imaging. The gist of the method:
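Duplicate wells received compound at ten concentrations (0.39–200 uM; final DMSO 0.5% v/v). After fixation with formaldehyde, nuclei stained with Hoechst 33342 were imaged at 20x. Loss or gain of cell count was fitted relative to DMSO controls.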

Assay [5] in a line: APR_HepG2_MicrotubuleCSK_24hr: Apredica 24-hour HepG2 Assay for Microtubule CSK Stabilty (AID 2282909). The conditions noted are these: HepG2 microtubule cytoskeleton imaging, actives raise or lower the signal. In a few lines:
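Microtubule stability is scored from tubulin immunofluorescence in fixed HepG2 cells imaged at 20x. Cells receive ten compound concentrations up to 200 uM for 24 h; taxol and DMSO serve as positive and negative controls.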

A short description of assay [6]: APR_HepG2_MitoticArrest_24hr: Apredica 24-hour HepG2 Assay for Mitotic Arrest (AID 2282910). The conditions noted are these: high-content imaging, actives raise or lower the signal. The gist of the method: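 High-content imaging of fixed HepG2 cells labeled with Hoechst 33342 and anti-phospho-histone H3, after 24 h treatment. Ten concentrations 0.39 to 200 uM in duplicate, final DMSO 0.5%; changes fitted both directions relative to DMSO.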

Assay [7] in a line: APR_HepG2_MitoMembPot_24hr: Apredica 24-hour HepG2 Assay for Mitochondrial Membrane Potential (AID 2282911). The conditions noted are these: imaging, actives raise or lower the signal. The gist of the method:
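HepG2, 24 hr dosing, 10 concentrations 0.39–200 uM, 0.5% DMSO final. Live-cell MitoTracker Red CMXRos 250 nM 30 min, then 3.7% formaldehyde fix. HCS fluorescence imaging, 20x; bidirectional fit vs DMSO baseline.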

The nature of assay [8]: APR_HepG2_MitoMass_24hr: Apredica 24-hour HepG2 Assay for Mitochondrial Mass (AID 2282912). To be noted: high-content imaging, actives raise or lower the signal. In a few lines:
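Readout: fluorescence of MitoTracker Red CMXRos (250 nM, added 30 min pre-fixation) in fixed HepG2 cells imaged by HCS. Exposure lasted 24 hr at 0.39–200 uM; increases and decreases were both fitted relative to DMSO.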

Assay [9] can be described thus: APR_HepG2_p53Act_24hr: Apredica 24-hour HepG2 Assay for p53 Activation (AID 2282913).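 Further: p53 protein immunofluorescence averaged per cell in HepG2 with Hoechst nuclei.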 The conditions noted are these: high-content imaging, actives raise or lower the signal. The gist of the method: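 Read-out: Cy5 immunofluorescence for p53 in fixed, permeabilized HepG2, imaged by HCS with Hoechst-defined nuclei. Dosing was 24 hr at 0.39–200 uM in 0.5% DMSO. Curves were fitted bidirectionally relative to DMSO.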

Assay [10] in a line: APR_HepG2_CellCycleArrest_72hr: Apredica 72-hour HepG2 Assay for Cell Cycle Arrest (AID 2282914). To be noted: high-content imaging, actives raise or lower the signal. In a few lines: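 HepG2, 72 hr exposure, 10-point 0.39–200 uM, duplicate, 0.5% DMSO final. Fix 3.7% formaldehyde 30 min RT, Triton X-100 0.5%, Hoechst 33342 2 ug/mL. ArrayScan 20x, six fields/well; DNA content per nucleus; bidirectional fit vs DMSO.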

Inconclusive results are not listed. Active and inactive are the calls of the source. How the source made its calls, unless noted: active means hit-call score of the fitted dose curve at least 0.9, where 1 is the maximum; inactive means score below 0.9.

`CCOc1ccc2c(c1)C(C)=CC(C)(C)N2`: the result in assay [1], in assay [2], in assay [3], in assay [4], in assay [5] and in assay [6] was inactive. In addition, the molecule was called inactive in assay [7], in assay [8], in [9] and in assay [10].
As for `Cc1ccc(N(C)C)cc1`, the molecule was called inactive in [1], in assay [2], in assay [3], in [4], in assay [5] and in [6]. For the same molecule, the molecule was called inactive in assay [7], in assay [8], in [9] and in assay [10].
In the case of `CCNc1cccc(C)c1`, the molecule was called inactive in assay [1], in assay [2], in assay [3], in assay [4], in assay [5] and in assay [6]. In addition, the result in assay [7], in assay [8], in [9] and in assay [10] was inactive.
For `NCC1(Cc2noc(=O)[nH]2)CCCCC1`, the call in [1], in assay [2], in assay [3], in assay [4], in [5] and in assay [6] was inactive. Moreover, the outcome in [7], in assay [8], in assay [9] and in assay [10] was inactive.
Usually AC50 stands for the concentration giving half of the maximal activity seen. On to `CCCCCCCCCCCCCCCCCC(=O)O`, for which the AC50 in [1] is 2.04 µM (active). The call in [2], in [3], in assay [4], in assay [5], in assay [6] and in [7] was inactive. The call in [8], in assay [9] and in [10] was inactive.
Turning to `Cc1ccc(C(C)C)c(O)c1`, the result in assay [1], in [2], in assay [3], in assay [4], in assay [5] and in assay [6] was inactive. The molecule was classed as inactive in assay [7], in [8], in assay [9] and in assay [10].
`Cc1cc(=O)[nH]c(=S)[nH]1`: the molecule was called inactive in [1], in assay [2], in assay [3], in assay [4], in assay [5] and in assay [6]. Also, the call in assay [7], in assay [8], in assay [9] and in assay [10] was inactive.
With `Cc1ccc(C)c(C)c1`, the molecule was called inactive in assay [1], in assay [2], in [3], in assay [4], in [5] and in assay [6]. The result in assay [7], in [8], in assay [9] and in [10] was inactive.
`CCCCCCOCCO`: the outcome in assay [1], in [2], in assay [3], in assay [4], in assay [5] and in [6] was inactive. The outcome in [7], in assay [8], in [9] and in [10] was inactive.
Take `CC1(C)NC(=O)NC1=O`: the outcome in assay [1], in [2], in assay [3], in [4], in assay [5] and in assay [6] was inactive. In addition, the call in assay [7], in assay [8], in assay [9] and in assay [10] was inactive.
`COc1ccc(C)cc1N`: the molecule was called inactive in [1], in assay [2], in assay [3], in [4], in [5] and in assay [6]. The molecule was classed as inactive in [7], in [8], in [9] and in assay [10].
For the molecule `CC(C)c1ccc(C(=O)N=C(N)N)cc1S(C)(=O)=O`, the result in [1], in assay [2], in assay [3], in [4], in assay [5] and in [6] was inactive. Besides, the molecule was classed as inactive in [7], in [8], in assay [9] and in assay [10].
Take `COC(=O)c1ccc(O)cc1`: the molecule was called inactive in assay [1], in assay [2], in assay [3], in assay [4], in assay [5] and in assay [6]. Besides, the outcome in [7], in [8], in [9] and in assay [10] was inactive.
For the molecule `O=C(N[C@@H](Cc1ccccc1)[C@@H](O)C(=O)N1C[C@@H](O)[C@@H](O)C1)c1cc2cc(Cl)ccc2[nH]1`, the molecule was classed as inactive in assay [1], in assay [2], in [3], in assay [4], in [5] and in [6]. Moreover, the outcome in [8] and in assay [9] was inactive. Further, the results for the AC50 in assay [7] and in [10] were 86.4 µM (active) and 91.7 µM (active), respectively.
For the molecule `Clc1cc(Cl)c(Cl)cc1Cl`, the molecule was classed as inactive in assay [1], in assay [2], in assay [3], in assay [4], in assay [5] and in assay [6]. For the same molecule, the molecule was called inactive in [7], in assay [8], in assay [9] and in assay [10].
On to `NS(=O)(=O)c1cc2c(cc1Cl)NCNS2(=O)=O`, for which the molecule was called inactive in [1], in [2], in assay [3], in [4], in [5] and in [6]. Further, the outcome in assay [7], in assay [8], in assay [9] and in assay [10] was inactive.
Turning to `CN1CCCC1=O`, the outcome in assay [1], in [2], in [3], in assay [4], in [5] and in [6] was inactive. Further, the call in assay [7], in assay [8], in assay [9] and in assay [10] was inactive.
Take `O=C(O)Cc1ccccc1Nc1c(Cl)cccc1Cl`: the AC50 in assay [1] was 50 µM (active). Besides, the call in assay [2], in assay [3], in [4], in [5], in assay [6] and in assay [7] was inactive. Besides, the call in [8], in assay [9] and in assay [10] was inactive.
Regarding `Cc1nc(-c2ccc3c(c2)CCN(CCC2CCC(NC(=O)/C=C/c4ccc(F)cc4)CC2)CC3)no1` (stereo not given), the result in assay [1], in assay [2], in assay [3], in assay [4], in assay [5] and in assay [6] was inactive. The molecule was called inactive in assay [7], in [8], in assay [9] and in assay [10].
Turning to `Cc1cccc([N+](=O)[O-])c1C`, the molecule was called inactive in [1], in assay [2], in assay [3], in [4], in assay [5] and in assay [6]. Besides, the molecule was classed as inactive in [7], in [8], in assay [9] and in [10].
